In the supplement of paper PMC6897291:

Assays:
RIVA [1] = test: growth inhibition by drug plus 177Lu-lilotomab satetraxetan (1 - RLU/untreated control) (fraction); higher = stronger inhibition; settings: 177Lu-lilotomab satetraxetan 0.5 ug/ml
How it was run: (§1)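 Compound doses on the pre-printed Selleck Cambridge Cancer Compound library plates were 10/100 nM for RIVA cells and 10/1,000 nM for U-2932 cells, seeded at 3,000 cells/well. Before seeding, cells were washed after 18 h with or without a radiolabelled anti-CD37 antibody conjugate (~600 MBq/mg; 0.5 µg/ml RIVA, 1 µg/ml U-2932). Growth inhibition was derived from RealTime-Glo luminescence relative to untreated no-drug control wells. Readings were taken daily starting on day 3, each after 1 h at 37°C, and each well's RLU was divided by the mean of 48 such wells per plate and subtracted from 1.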

U-2932 [2] = test: growth inhibition by drug alone (1 - RLU/untreated control) (fraction); higher = stronger inhibition; settings: 177Lu-lilotomab satetraxetan 0 ug/ml
How it was run: as §1

RIVA [3] = test: as above; settings: 177Lu-lilotomab satetraxetan 0 ug/ml
How it was run: as §1

U-2932 [4] = test: growth inhibition by drug plus 177Lu-lilotomab satetraxetan (1 - RLU/untreated control) (fraction); higher = stronger inhibition; settings: 177Lu-lilotomab satetraxetan 1 ug/ml
How it was run: as §1

SMILES	growth inhibition by drug plus 177Lu-lilotomab satetraxetan (RIVA [1]; 100 nM, time (day): 5)	growth inhibition by drug plus 177Lu-lilotomab satetraxetan (RIVA [1]; 100 nM, time (day): 6)	growth inhibition by drug alone (U-2932 [2]; 10 nM, time (day): 3)	growth inhibition by drug alone (U-2932 [2]; 10 nM, time (day): 4)	growth inhibition by drug alone (U-2932 [2]; 10 nM, time (day): 5)	growth inhibition by drug alone (U-2932 [2]; 10 nM, time (day): 6)	growth inhibition by drug alone (U-2932 [2]; 1000 nM, time (day): 3)	growth inhibition by drug alone (U-2932 [2]; 1000 nM, time (day): 4)	growth inhibition by drug alone (U-2932 [2]; 1000 nM, time (day): 5)	growth inhibition by drug alone (U-2932 [2]; 1000 nM, time (day): 6)	growth inhibition by drug alone (RIVA [3]; 10 nM, time (day): 3)	growth inhibition by drug alone (RIVA [3]; 10 nM, time (day): 4)	growth inhibition by drug alone (RIVA [3]; 10 nM, time (day): 5)	growth inhibition by drug alone (RIVA [3]; 10 nM, time (day): 6)	growth inhibition by drug alone (RIVA [3]; 100 nM, time (day): 3)	growth inhibition by drug alone (RIVA [3]; 100 nM, time (day): 4)	growth inhibition by drug alone (RIVA [3]; 100 nM, time (day): 5)	growth inhibition by drug alone (RIVA [3]; 100 nM, time (day): 6)	growth inhibition by drug plus 177Lu-lilotomab satetraxetan (U-2932 [4]; 10 nM, time (day): 3)	growth inhibition by drug plus 177Lu-lilotomab satetraxetan (U-2932 [4]; 10 nM, time (day): 4)	growth inhibition by drug plus 177Lu-lilotomab satetraxetan (U-2932 [4]; 10 nM, time (day): 5)	growth inhibition by drug plus 177Lu-lilotomab satetraxetan (U-2932 [4]; 10 nM, time (day): 6)	growth inhibition by drug plus 177Lu-lilotomab satetraxetan (U-2932 [4]; 1000 nM, time (day): 3)	growth inhibition by drug plus 177Lu-lilotomab satetraxetan (U-2932 [4]; 1000 nM, time (day): 4)	growth inhibition by drug plus 177Lu-lilotomab satetraxetan (U-2932 [4]; 1000 nM, time (day): 5)	growth inhibition by drug plus 177Lu-lilotomab satetraxetan (U-2932 [4]; 1000 nM, time (day): 6)	growth inhibition by drug plus 177Lu-lilotomab satetraxetan (RIVA [1]; 10 nM, time (day): 3)	growth inhibition by drug plus 177Lu-lilotomab satetraxetan (RIVA [1]; 10 nM, time (day): 4)	growth inhibition by drug plus 177Lu-lilotomab satetraxetan (RIVA [1]; 10 nM, time (day): 5)	growth inhibition by drug plus 177Lu-lilotomab satetraxetan (RIVA [1]; 10 nM, time (day): 6)	growth inhibition by drug plus 177Lu-lilotomab satetraxetan (RIVA [1]; 100 nM, time (day): 3)	growth inhibition by drug plus 177Lu-lilotomab satetraxetan (RIVA [1]; 100 nM, time (day): 4)
Cc1cc(Nc2cc(N3CCN(C)CC3)nc(Sc3ccc(NC(=O)C4CC4)cc3)n2)n[nH]1 [VX-680 (MK-0457, Tozasertib)]	0.616	0.727	–	–	–	–	–	–	–	–	–	–	–	–	–	–	–	–	–	–	–	–	–	–	–	–	–	–	–	–	–	–
C=CCc1cccc(/C=N/NC(=O)CN2CCN(Cc3ccccc3)CC2)c1O	0.488	0.509	0.126	0.104	0.0863	0.00412	0.161	0.136	0.0263	-0.0573	-0.0454	0.0184	-0.0886	-0.379	-0.195	-0.0942	-0.0824	-0.181	0.0573	0.108	0.173	0.215	0.15	0.163	0.17	0.249	0.608	0.648	0.666	0.668	0.392	0.492
CCC(C)n1ncn(-c2ccc(N3CCN(c4ccc(OCC5COC(Cn6cncn6)(c6ccc(Cl)cc6Cl)O5)cc4)CC3)cc2)c1=O (stereo not drawn) [Itraconazole (Sporanox)]	0.541	0.559	0.0829	0.0704	0.0582	-0.11	0.0952	0.087	0.0678	-0.00563	-0.0197	0.0654	-0.0473	-0.325	-0.037	0.0162	0.00541	-0.0886	0.0224	0.0823	0.142	0.126	0.102	0.147	0.188	0.311	0.61	0.642	0.66	0.668	0.407	0.522
Cc1ccc(F)c(NC(=O)Nc2ccc(-c3cccc4[nH]nc(N)c34)cc2)c1 [Linifanib (ABT-869)]	0.546	0.517	0.0297	0.0175	-0.00657	0.043	0.133	0.146	0.103	0.0811	-0.11	-0.109	-0.157	-0.289	0.0372	0.000859	-0.0495	-0.102	0.0166	0.0206	0.0473	0.197	0.0768	0.108	0.147	0.253	0.454	0.546	0.574	0.585	0.515	0.54
